Assay results as given in PubChem BioAssay (Tox21).
Several values for one entry are separate records, joined by “and”; a condition that tells them apart may be missing. Identical values can stand only once. Inconclusive results are not listed. Some structures have more than one record in an assay (separate samples or runs), and their calls can disagree. Activity calls are given as the source filed them. Unless noted, calls follow the shape of the dose curve; as a rule, active = well fitted curve in the direction sought with a large enough effect in the repeat runs; inconclusive = weak or mixed curves; inactive = no such curve, though single readings can be large; an effect the other way counts as inactive or inconclusive.

What was measured:
[1] = molecular target: Progesterone receptor (Homo sapiens) (UniProt P06401); assay: qHTS assay to identify small molecule agonists of the progesterone receptor (PR) signaling pathway (AID 1346784; calls by dose curve; also: nearly all actives have a fitted effect of over 30% in size)
Sequence of Progesterone receptor (Homo sapiens) (P06401 whole entry, looked up): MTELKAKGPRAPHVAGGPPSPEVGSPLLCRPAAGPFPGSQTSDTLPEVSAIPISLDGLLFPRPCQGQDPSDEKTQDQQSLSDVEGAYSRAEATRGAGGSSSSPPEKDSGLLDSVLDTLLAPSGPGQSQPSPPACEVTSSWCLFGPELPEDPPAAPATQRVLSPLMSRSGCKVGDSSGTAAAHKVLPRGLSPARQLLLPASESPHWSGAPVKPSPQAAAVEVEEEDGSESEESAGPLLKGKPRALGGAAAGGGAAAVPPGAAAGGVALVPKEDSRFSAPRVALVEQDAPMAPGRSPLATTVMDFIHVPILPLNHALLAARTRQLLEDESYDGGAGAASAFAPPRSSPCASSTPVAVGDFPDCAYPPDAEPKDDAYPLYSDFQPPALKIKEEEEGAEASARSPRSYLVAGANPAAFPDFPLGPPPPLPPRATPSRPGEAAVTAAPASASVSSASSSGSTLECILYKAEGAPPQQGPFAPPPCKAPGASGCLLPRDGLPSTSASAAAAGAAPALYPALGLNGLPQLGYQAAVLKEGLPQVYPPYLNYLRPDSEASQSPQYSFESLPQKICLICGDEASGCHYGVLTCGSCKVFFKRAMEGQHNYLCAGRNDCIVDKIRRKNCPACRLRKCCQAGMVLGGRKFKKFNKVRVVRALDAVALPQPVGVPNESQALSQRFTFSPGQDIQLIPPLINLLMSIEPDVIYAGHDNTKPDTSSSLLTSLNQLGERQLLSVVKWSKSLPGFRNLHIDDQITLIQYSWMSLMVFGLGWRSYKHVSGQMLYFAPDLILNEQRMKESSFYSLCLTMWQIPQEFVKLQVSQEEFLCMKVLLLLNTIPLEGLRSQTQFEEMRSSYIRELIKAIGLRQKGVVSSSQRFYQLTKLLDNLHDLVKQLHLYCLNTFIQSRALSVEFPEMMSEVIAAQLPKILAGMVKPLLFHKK
How it was run: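 PR-UAS-bla HEK 293T cells carrying a UAS-driven beta-lactamase reporter were seeded in medium with 2% charcoal-stripped FBS, preincubated 6 hr at 37C, then exposed to compounds in DMSO for 16 hr; agonism was read by LiveBLAzer B/G FRET fluorescence.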

[2] = molecular target: Progesterone receptor (Homo sapiens) (UniProt P06401); assay: qHTS assay to identify small molecule antagonists of the progesterone receptor (PR) signaling pathway (AID 1346795; active = well fitted inhibition curve with a large enough effect in the signal ratio in the repeat runs, not every such curve was filed as active; the % refers to the signal ratio; also: potency is read from the fitted curve at half-maximal effect)
How it was run: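 PR-UAS-bla HEK293T cells carrying a UAS-driven beta-lactamase reporter were plated in medium with 2% charcoal-stripped FBS and rested 6 hr at 37C. Compounds were added with 1 nM R5020 (final) for 16 hr, then FRET substrate loaded 2 hr at room temperature.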

[3] = qHTS assay to identify small molecule antagonists of the progesterone receptor (PR) signaling pathway - cell viability counter screen (AID 1346798); also: nearly all actives have a fitted effect of over 50% in size; also: potency is read from the fitted curve at half-maximal effect
How it was run: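 PR-UAS-bla HEK293T cells in medium with 2% charcoal-stripped FBS were treated with compounds plus R5020 for 16 hr at 37C. Cell viability was then read by CellTiter-Glo luminescence after 30 min at room temperature in the same wells.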

[4] = qHTS assay to identify small molecule agonists of the progesterone receptor (PR) signaling pathway - cell viability counter screen (AID 1346799; calls by dose curve; also: nearly all actives have a fitted effect of over 45% in size; also: potency is read from the fitted curve at half-maximal effect)
How it was run: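 PR-UAS-bla HEK293T cells, 3,000 per well in medium with 2% charcoal-stripped FBS, were preincubated 6 hr at 37C, then exposed to compounds for 16 hr; viability was read as CellTiter-Glo luminescence after 30 min at room temperature.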

[5] = qHTS assay to identify small molecule agonists of the TGF-beta/Smad signaling pathway - cell viability counter screen (AID 1346829); also: nearly all actives have a fitted effect of over 45% in size; also: potency is read from the fitted curve at half-maximal effect
How it was run: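 HEK 293T SBE-bla line, 5 hr compound exposure at 37 C, multiplexed CellTiter-Glo viability read by luminescence.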

[6] = qHTS assay to identify small molecule agonists of the TGF-beta/Smad signaling pathway (AID 1346859; active = well fitted activation curve with a large enough effect in the signal ratio in the repeat runs, not every such curve was filed as active; the % refers to the signal ratio; also: potency is read from the fitted curve at half-maximal effect; as to activation: series mostly up to about 77 µM)
How it was run: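 HEK 293T cells stably carrying a beta-lactamase reporter driven by the Smad binding element were seeded overnight, exposed to DMSO-dissolved compounds for 5 hr at 37 C, 5% CO2, then loaded with FRET substrate for 2 hr at room temperature.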

[7] = molecular target: Thyrotropin-releasing hormone receptor (Homo sapiens) (UniProt P34981); assay: qHTS assay to identify small molecule antagonists of the thyrotropin-releasing hormone receptor (TRHR) signaling pathway (AID 1346877; active = well fitted inhibition curve with a large enough effect in the repeat runs, not every such curve was filed as active; also: potency is read from the fitted curve at half-maximal effect)
Sequence of Thyrotropin-releasing hormone receptor (Homo sapiens) (P34981 whole entry, looked up): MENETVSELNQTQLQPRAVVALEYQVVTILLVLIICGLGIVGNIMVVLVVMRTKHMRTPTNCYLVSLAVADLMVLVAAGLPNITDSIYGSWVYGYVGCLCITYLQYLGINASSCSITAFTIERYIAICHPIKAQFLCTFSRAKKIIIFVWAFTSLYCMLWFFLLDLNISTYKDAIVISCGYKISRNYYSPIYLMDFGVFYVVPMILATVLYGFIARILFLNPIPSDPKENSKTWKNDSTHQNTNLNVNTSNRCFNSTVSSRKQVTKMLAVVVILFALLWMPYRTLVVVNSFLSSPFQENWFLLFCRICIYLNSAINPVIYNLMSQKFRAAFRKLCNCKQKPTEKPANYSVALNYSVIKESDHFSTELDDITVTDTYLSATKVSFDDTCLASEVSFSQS
How it was run: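 Calcium signal in dye-loaded TRHR/HEK293 cells; compounds added 5 min before TRH (1 nM final); fluorescence monitored 3 min at 1 s steps.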

[8] = molecular target: Thyrotropin-releasing hormone receptor (Homo sapiens) (UniProt P34981); assay: qHTS assay to identify small molecule agonists of the thyrotropin-releasing hormone receptor (TRHR) signaling pathway (AID 1346891; calls by dose curve; also: series mostly up to about 58 µM)
How it was run: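 TRHR-expressing HEK293 cells were plated 18 h at 37 °C/5% CO2, loaded with calcium dye 2 h at 37 °C, then given compound in DMSO; fluorescence was read kinetically for 3 min at 1 s intervals.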

[9] = Human pregnane X receptor (PXR) small molecule agonists, qHTS cell viability counter screen (AID 1346977); also: nearly all actives have a fitted effect of over 50% in size; also: potency is read from the fitted curve at half-maximal effect
How it was run: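 PXR-Luc HepG2 cells in medium with 5% charcoal-stripped FBS were pre-incubated 5hr, then exposed to compounds for 24hr at 37C. Viability was read in the same wells by CellTiter-Fluor fluorescence, reagent added after 23hr with a 1hr incubation.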

[10] = Caspase-3/7 induction in HepG2 cells by small molecules, qHTS assay (AID 1346978); also: nearly all actives have a fitted effect of over 15% in size; also: potency is read from the fitted curve at half-maximal effect
How it was run: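 Caspase-3/7 induction was measured by Caspase-Glo 3/7 luminescence (30 min, room temperature) after a 17 hr compound exposure of wild-type HepG2 cells seeded at 2,000 per well and pre-incubated 5 hr.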

[11] = Caspase-3/7 induction in CHO-K1 cells by small molecules, qHTS cell viability counter screen (AID 1346979); also: nearly all actives have a fitted effect of over 35% in size; also: potency is read from the fitted curve at half-maximal effect
How it was run: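 Wild-type CHO-K1 cells were seeded at 1,500 per well, rested 5hr at 37 C, then exposed to compounds in DMSO. After 16hr, CellTiter-Fluor reagent was added and fluorescence read 1hr later as the viability measure.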

[12] = Caspase-3/7 induction in CHO-K1 cells by small molecules, qHTS assay (AID 1346980); also: nearly all actives have a fitted effect of over 15% in size
How it was run: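 Luminescent Caspase-Glo 3/7 read (30min, room temperature) quantified apoptosis induction. Cells were wild-type CHO-K1, treated with compound for 17hr at 37 C and 5% CO2.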

[13] = Caspase-3/7 induction in HepG2 cells by small molecules, qHTS cell viability counter screen (AID 1346981); also: nearly all actives have a fitted effect of over 30% in size; also: potency is read from the fitted curve at half-maximal effect
How it was run: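 After a 5-hr attachment period at 37 C and 5% CO2, wild-type HepG2 cells received compounds in DMSO. Sixteen hours later CellTiter-Fluor was dispensed and the fluorescent signal quantified after a further hour.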

[14] = molecular target: Nuclear receptor subfamily 1 group I member 2 (Homo sapiens) (UniProt O75469); assay: Human pregnane X receptor (PXR) small molecule agonists, qHTS assay (AID 1346982); also: nearly all actives have a fitted effect of over 35% in size; also: potency is read from the fitted curve at half-maximal effect
Sequence of Nuclear receptor subfamily 1 group I member 2 (Homo sapiens) (O75469 whole entry, looked up): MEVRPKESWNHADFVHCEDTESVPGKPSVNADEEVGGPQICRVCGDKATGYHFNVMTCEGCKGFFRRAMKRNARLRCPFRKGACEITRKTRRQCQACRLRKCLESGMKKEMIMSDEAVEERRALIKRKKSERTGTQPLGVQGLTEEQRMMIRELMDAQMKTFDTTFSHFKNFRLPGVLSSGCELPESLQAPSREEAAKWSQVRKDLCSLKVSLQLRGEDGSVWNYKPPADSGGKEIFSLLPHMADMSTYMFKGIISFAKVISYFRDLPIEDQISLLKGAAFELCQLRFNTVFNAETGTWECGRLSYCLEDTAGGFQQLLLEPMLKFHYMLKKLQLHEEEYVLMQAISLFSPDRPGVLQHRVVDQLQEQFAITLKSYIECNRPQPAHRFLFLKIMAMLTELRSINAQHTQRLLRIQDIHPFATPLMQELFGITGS
How it was run: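 Tox21 qHTS; PXR-Luc HepG2; compounds pinned from DMSO; 24 hr, 37 C; ONE-Glo luciferase detection, 30 min room temperature.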

[15] = molecular target: Acetylcholinesterase (Homo sapiens) (UniProt P22303); assay: Acetylcholinesterase (AChE) small molecule antagonists: colormetric cell-based qHTS assay (AID 1347395; calls by dose curve; also: nearly all actives have a fitted effect of over 30% in size)
Sequence of Acetylcholinesterase (Homo sapiens) (P22303 whole entry, looked up): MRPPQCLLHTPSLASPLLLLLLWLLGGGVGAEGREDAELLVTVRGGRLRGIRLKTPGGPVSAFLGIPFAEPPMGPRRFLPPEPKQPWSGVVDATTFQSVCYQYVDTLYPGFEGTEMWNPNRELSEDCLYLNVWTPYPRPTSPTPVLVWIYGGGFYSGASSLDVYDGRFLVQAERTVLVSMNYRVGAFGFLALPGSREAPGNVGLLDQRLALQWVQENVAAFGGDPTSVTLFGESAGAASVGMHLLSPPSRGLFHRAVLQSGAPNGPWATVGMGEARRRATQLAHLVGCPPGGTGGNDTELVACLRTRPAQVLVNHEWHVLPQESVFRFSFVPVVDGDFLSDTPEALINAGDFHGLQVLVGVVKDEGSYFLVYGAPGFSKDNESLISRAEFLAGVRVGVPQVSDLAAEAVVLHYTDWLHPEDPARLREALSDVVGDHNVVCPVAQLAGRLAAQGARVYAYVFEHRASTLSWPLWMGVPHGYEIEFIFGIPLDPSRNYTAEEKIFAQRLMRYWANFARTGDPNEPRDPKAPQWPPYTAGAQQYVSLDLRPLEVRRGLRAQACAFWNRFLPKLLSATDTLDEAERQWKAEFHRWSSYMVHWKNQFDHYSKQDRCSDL
How it was run: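 SH-SY5Y cells, plated overnight at 37 C, were exposed to compounds for 30 min at 37 C and 5% CO2. Acetylthiocholine plus DTNB was then added, and thiocholine from endogenous AChE was quantified colorimetrically after 90 min at 37 C.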

[16] = molecular target: Acetylcholinesterase (Homo sapiens) (UniProt P22303); assay: Acetylcholinesterase (AChE) small molecule antagonists: enzyme-based qHTS assay (AID 1347397; calls by dose curve; also: nearly all actives have a fitted effect of over 55% in size; also: potency is read from the fitted curve at half-maximal effect); settings: Potency: AChE enzyme activity inhibition
How it was run: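 Colorimetric DTNB readout of acetylthiocholine hydrolysis, 10 min at room temperature, after 30 min room-temperature exposure of 50 mU/mL recombinant human enzyme to compound; DMSO vehicle control.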

[17] = qHTS assay to identify small molecule antagonists of the TGF-beta/Smad signaling pathway - cell viability counter screen (AID 1346824); also: nearly all actives have a fitted effect of over 50% in size; also: potency is read from the fitted curve at half-maximal effect
How it was run: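 Cytotoxicity counter-screen run in the same wells as the beta-lactamase Smad reporter read: CellTiter-Glo luminescence after 30 min at room temperature. HEK 293T SBE-bla cells had 5 hr compound exposure at 37 C with TGF-beta1 (0.25 ng/mL stock).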

[18] = molecular target: Nuclear receptor subfamily 1 group I member 2 (Rattus norvegicus) (UniProt Q9R1A7); assay: Rat pregnane X receptor (rPXR) activation by small molecules, qHTS assay (AID 1346983); settings: rPXR luciferase reporter cells, One-Glo luminescence, 24 h; stronger effect = higher value; also: nearly all actives have a fitted effect of over 20% in size
Sequence of Nuclear receptor subfamily 1 group I member 2 (Rattus norvegicus) (Q9R1A7 whole entry, looked up): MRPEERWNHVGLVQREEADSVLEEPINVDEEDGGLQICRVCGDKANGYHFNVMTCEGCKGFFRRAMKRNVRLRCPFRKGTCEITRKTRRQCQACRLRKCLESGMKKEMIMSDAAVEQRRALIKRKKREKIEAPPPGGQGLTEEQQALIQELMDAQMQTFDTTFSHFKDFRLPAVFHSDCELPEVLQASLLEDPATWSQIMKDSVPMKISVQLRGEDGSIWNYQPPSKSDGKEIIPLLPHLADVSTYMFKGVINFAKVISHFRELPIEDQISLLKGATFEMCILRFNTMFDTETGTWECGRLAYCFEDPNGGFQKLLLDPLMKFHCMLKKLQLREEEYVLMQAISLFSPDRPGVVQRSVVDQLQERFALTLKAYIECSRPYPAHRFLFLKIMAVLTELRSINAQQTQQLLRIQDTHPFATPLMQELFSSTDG
How it was run: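 Luminescent readout (One-Glo luciferase, 30 min room temperature) followed 24 hr compound treatment at 37 C of rPXR cells plated 2,000 per well and preincubated 5hr; qHTS format with compounds delivered in DMSO.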

[19] = molecular target: Nuclear receptor subfamily 1 group I member 2 (Homo sapiens) (UniProt O75469); assay: CYP3A4 induction through human pregnane X receptor (PXR) by small molecules, qHTS assay (AID 1346984); also: nearly all actives have a fitted effect of over 40% in size
How it was run: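 Cells (DPX-2; HepG2 with PXR element plus CYP3A4-promoter luciferase) settled 5hr, then were treated 24hr at 37C. A 3hr, 3uM-final Luciferin-IPA step preceded luminescence measurement with One-Glo.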

[20] = molecular target: Nuclear receptor subfamily 1 group I member 2 (Homo sapiens) (UniProt O75469); assay: Human pregnane X receptor (PXR) activation by small molecules, qHTS assay (AID 1346985); also: nearly all actives have a fitted effect of over 40% in size
How it was run: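 DPX-2 cells (HepG2 co-transfected with a PXR response element and a CYP3A4-promoter luciferase construct) were seeded at 2,000 per well, rested 5 hr at 37C, then exposed to DMSO-dissolved compounds for 24 hr. Activation was read as luciferase luminescence.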
% is scaled to controls: 0 for no effect and ±100 for the full control effect.

CCOC(=O)c1ccccc1N
inactive: Potency [1] | Potency [2] | Potency [3] | Potency [4] | Potency [5] | Potency [6] | Potency [7] | outcome [8] | Potency [9] | Potency [10] | Potency [11] | Potency [12] | Potency [13] | Potency [14] | Potency [15] | Potency [16]

[CH3][Sn]([Cl])([Cl])[Cl]
inactive: Potency [1] | Potency [2] | Potency [3] | Potency [4] | Potency [5] | Potency [6] | Potency [7] | outcome [8] | Potency [9] | Potency [10] | Potency [11] | Potency [12] | Potency [13] | Potency [14] | Potency [15] | Potency [16]

CN(C)c1ccccc1
inactive: Potency [1] | Potency [2] | Potency [3] | Potency [4] | Potency [5] | Potency [6] | Potency [7] | outcome [8] | Potency [9] | Potency [10] | Potency [11] | Potency [12] | Potency [13] | Potency [14] | Potency [15] | Potency [16]

ClC(Cl)(Cl)c1ccccc1
inactive: Potency [1] | Potency [2] | Potency [3] | Potency [4] | Potency [17] | Potency [5] | Potency [6] | Potency [9] | Potency [10] | Potency [11] | Potency [12] | Potency [13] | Potency [14] | Potency [15] | Potency [16]

CCCCOC(=O)COC(=O)c1ccccc1C(=O)OCCCC
inactive: Potency [1] | Potency [2] | Potency [3] | Potency [4] | Potency [17] | Potency [5] | Potency [6] | Potency [9] | Potency [10] | Potency [11] | Potency [12] | Potency [13] | Potency [14] | Potency [15] | Potency [16]

CCC1(c2ccc(N)cc2)CCC(=O)NC1=O (configuration not stated)
inactive: Potency [1] | Potency [2] | Potency [3] | Potency [4] | Potency [5] | Potency [6] | Potency [7] | outcome [8] | Potency [9] | Potency [10] | Potency [11] | Potency [12] | Potency [13] | Potency [14] | max activation [18] -2.76% | Potency [19] | outcome [20] | Potency [15] | Potency [16]

O=C1C(Cl)=C(Cl)C(=O)c2ccccc21
active: Potency [2] 48.6 µM | Potency [3] 61.3 µM and 61.1 µM | Potency [4] 61.1 µM | Potency [17] 49.1 µM and 49 µM | Potency [5] 49.1 µM and 43.6 µM | Potency [7] 21.4 µM and 21.3 µM | Potency [9] 39.8 µM | Potency [11] 4.34 µM and 9.69 µM | Potency [13] 61.3 µM | Potency [16] 35.7 µM and 25.2 µM
inactive: Potency [1] | outcome [8] | Potency [10] | Potency [12] | Potency [14] | Potency [15]

CC(C)=CC1C(C(=O)OCc2cccc(Oc3ccccc3)c2)C1(C)C (configuration not stated)
active: Potency [14] 24.3 µM and 13.3 µM
inactive: Potency [1] | Potency [2] | Potency [3] | Potency [4] | Potency [5] | Potency [6] | Potency [7] | outcome [8] | Potency [9] | Potency [10] | Potency [11] | Potency [12] | Potency [13] | max activation [18] 1.4% | Potency [19] | Potency [15] | Potency [16]

NN=C(N)N
inactive: Potency [1] | Potency [2] | Potency [3] | Potency [4] | Potency [17] | Potency [5] | Potency [6] | Potency [9] | Potency [10] | Potency [11] | Potency [12] | Potency [13] | Potency [14] | max activation [18] -0.866% | Potency [19] | outcome [20]

OCCOCCO
62.9 µM (active) and inactive: Potency [14]
31.5 µM (active) and inactive: Potency [10]
inactive: Potency [1] | Potency [2] | Potency [3] | Potency [4] | Potency [17] | Potency [5] | Potency [6] | Potency [9] | Potency [12] | Potency [13] | Potency [15] | Potency [16]
7.92 µM (active) and inactive: Potency [11]

O=C1Nc2ccc(Cl)cc2C(c2ccccc2)=NC1O (configuration not stated)
inactive: Potency [1] | Potency [2] | Potency [3] | Potency [4] | Potency [17] | Potency [5] | Potency [6] | Potency [9] | Potency [10] | Potency [12] | Potency [13] | max activation [18] 0.163% | outcome [20] | Potency [15] | Potency [16]
active: Potency [14] 38.9 µM and 46.1 µM

COC(=O)Nc1nc2ccccc2[nH]1
inactive: Potency [1] | Potency [2] | Potency [3] | Potency [4] | Potency [5] | Potency [6] | Potency [7] | outcome [8] | Potency [9] | Potency [12] | Potency [13] | Potency [15] | Potency [16]
6.11 µM (active) and inactive: Potency [10]
active: Potency [14] 54.5 µM

Oc1ccc(Cl)cc1Cl
48.6 µM (active) and inactive: Potency [6]
inactive: Potency [1] | Potency [2] | Potency [3] | Potency [4] | Potency [5] | Potency [7] | outcome [8] | Potency [9] | Potency [10] | Potency [11] | Potency [12] | Potency [13] | Potency [14] | Potency [15] | Potency [16]

Cc1ccc(N=CN(C)C=Nc2ccc(C)cc2C)c(C)c1
15.4 µM (active) and inactive: Potency [14]
inactive: Potency [1] | Potency [2] | Potency [3] | Potency [4] | Potency [5] | Potency [6] | Potency [7] | outcome [8] | Potency [9] | Potency [10] | Potency [12] | Potency [13] | max activation [18] 0.462% | Potency [19] | outcome [20] | Potency [15] | Potency [16]
